About 83,000 compounds went through this panel and 20% of them were active in at least one assay; those are over-represented in the sample as a whole.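 Single-concentration screen, 48 h exposure, 96-well plates. Endpoint: percent growth. Below 10 = active.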 Active and inactive are the calls of the source.
Experiments:
Assay in all cases: NCI-60 one-dose screen, 48 h (100 = growth as untreated, 0 = no growth, -100 = all killed)
Details in all cases: 10 µM
[1] = system: HT29 colon
[2] = system: SNB-75 CNS
[3] = system: SNB-19 CNS
[4] = system: U251 CNS
[5] = system: PC-3 prostate
[6] = system: SK-MEL-5 melanoma
[7] = system: UACC-62 melanoma
[8] = system: LOX IMVI melanoma
[9] = system: SK-MEL-28 melanoma
[10] = system: SK-MEL-2 melanoma

Measured: growth

CC(=O)OCc1cc(-c2nc3ccccc3[nH]c2=O)nn1-c1ccc(Cl)cc1
inactive: [1] 104% | [2] 98.6% | [3] 89.4% | [4] 100% | [5] 99% | [6] 97.8% | [7] 89.3% | [8] 102% | [9] 107% | [10] 100%

CCN(CC)CCSCCCNc1c2ccc(Cl)cc2nc2ccc(OC)cc12
active: [1] -58.1% | [2] -97.8% | [3] -38.4% | [4] -70.6% | [5] -30.3% | [6] -99.1% | [7] -72.9% | [8] -80% | [9] -67% | [10] -77.5%

Cn1c([N+](=O)[O-])cnc1/C=C1\Oc2ccccc2C1=O
inactive: [2] 43.8%
active: [1] -23.7% | [3] -17.3% | [4] -12.6% | [5] -21.4% | [6] -94.1% | [7] -90% | [8] -50.2% | [9] -25.9% | [10] -53.3%

O=C(/C(=C/c1ccccc1)CN1CCCCC1)c1ccccc1
active: [1] -30.6% | [4] -22.7% | [5] -9.65% | [6] -86% | [7] -67% | [8] -75.1% | [9] -63% | [10] -67%
inactive: [2] 30.6% | [3] 45.9%

CS(=O)(=O)Nc1cccc(-c2cc(-c3ccccc3Cl)c(C#N)c(N)n2)c1
inactive: [1] 15.6% | [3] 49% | [4] 24.7% | [5] 22.3% | [6] 30.9% | [7] 42.8% | [8] 43.7% | [9] 69.1% | [10] 38.5%
active: [2] -26.4%

O=c1[nH]c(-c2ccc(Cl)cc2)nc2sc3c(c12)CCCC3
inactive: [1] 106% | [2] 57.9% | [3] 76.6% | [4] 54.3% | [5] 93.2% | [6] 75.9% | [7] 55.8% | [8] 48.9% | [9] 107% | [10] 102%

FC(F)(F)c1ccc2nc(-c3nc(-c4ccccc4)n4ccccc34)[nH]c2c1
inactive: [1] 14.7% | [2] 66.9% | [3] 116% | [4] 59.5% | [5] 39.6% | [6] 84.1% | [7] 103% | [8] 20.6% | [9] 98.4% | [10] 81.6%

Cc1occc1-c1nnc(SCC(=O)c2ccc(NC(=O)CC(C)C)cc2)o1
inactive: [1] 113% | [2] 111% | [3] 95.8% | [4] 105% | [5] 100% | [6] 94.9% | [7] 104% | [8] 105% | [9] 123% | [10] 90.8%

Nc1nc(N=Nc2ccc(O)cc2)cc(=O)[nH]1
inactive: [1] 123% | [2] 119% | [3] 99.5% | [4] 93.6% | [5] 104% | [6] 96.6% | [7] 101% | [8] 93.7% | [9] 106% | [10] 144%

O=C1/C(=C\c2ccccc2)CN(C(=O)c2ccccc2F)C/C1=C\c1ccccc1
inactive: [2] 53.5% | [3] 51% | [10] 54.8%
active: [1] -46.7% | [4] -36% | [5] 8.54% | [6] -48.6% | [7] -17.4% | [8] -86% | [9] -56.7%

c1ccc2c(c1)oc1c3c(ccc12)NCCC3
inactive: [1] 95.1% | [2] 97.1% | [3] 108% | [4] 90.7% | [5] 91.5% | [6] 94.1% | [7] 84.2% | [8] 96.6% | [9] 107% | [10] 97.5%

NC(=O)SCC(=O)Nc1ccc(S(N)(=O)=O)cc1
inactive: [1] 107% | [2] 96.3% | [3] 104% | [4] 104% | [5] 100% | [6] 102% | [7] 89% | [8] 97% | [9] 113% | [10] 111%

N=C1c2nc3n(c2C(=O)c2nc4n(c21)CCCC4)CCCC3
inactive: [3] 30% | [4] 50.7% | [5] 90.6% | [10] 82.7%
active: [1] -13.7% | [2] -97% | [6] -98% | [7] -85.1% | [8] -68% | [9] -67.2%

Clc1ccc(/C=C2\CCCC3=C2N=C2SC=NN2C3c2ccc(Cl)cc2)cc1 (stereo not given)
inactive: [1] 60.7% | [2] 93.2% | [3] 96.5% | [4] 84.6% | [5] 96.3% | [6] 101% | [7] 80.2% | [8] 55.1% | [9] 98.4% | [10] 113%

N#Cc1ncc(-c2ccc(C(F)(F)F)cc2)c(NCc2cc(C(F)(F)F)cc(C(F)(F)F)c2)n1
active: [1] 9.29% | [5] 1.54% | [10] -2.7%
inactive: [2] 37.9% | [3] 29.8% | [4] 27.3% | [6] 75.3% | [7] 19.4% | [8] 14.9% | [9] 39.3%

O=C(CC(C(=O)c1ccccc1)N1CCOCC1)c1ccccc1 (stereo not given)
inactive: [1] 92.4% | [2] 101% | [3] 95.6% | [4] 88% | [5] 99.4% | [6] 95.5% | [7] 87.7% | [8] 88.4% | [9] 92.2% | [10] 102%

Cc1ccc(NC(=O)Nc2nc3ccccc3s2)cc1NC(=O)Nc1nc2ccccc2s1
inactive: [1] 90.1% | [2] 61.5% | [3] 92% | [4] 77.2% | [5] 44.5% | [6] 79.6% | [7] 86.6% | [8] 91.7% | [9] 101% | [10] 98.5%

c1ccc([I+]c2ccccc2)cc1
inactive: [1] 31.4% | [2] 63.6% | [3] 85.5% | [4] 70.9% | [5] 69.8% | [6] 55.7% | [7] 106% | [8] 43.1% | [9] 87.4% | [10] 55.3%

CN(C)CCOc1nc2ccccc2c2c1-c1ccc(Cl)cc1C2=O
active: [1] -33.8% | [2] -63.8% | [4] 0.224% | [5] 2.76% | [6] -91.6% | [7] -39.5% | [8] -37.1% | [9] -49.9% | [10] -9.67%
inactive: [3] 14.9%

N#CCCN1C/C(=C/c2ccccc2)C(=O)/C(=C/c2ccccc2)C1
active: [1] -48.5% | [4] -0.696% | [7] 0.851% | [8] -65.5%
inactive: [2] 62.1% | [3] 68% | [5] 41.1% | [6] 29% | [9] 54.2% | [10] 62.3%

COc1ccc(/C(=C2\O[C@@H]([C@H]3COC(C)(C)O3)[C@H]3OC(C)(C)O[C@@H]23)c2cc(OC)c(OC)c(OC)c2)cc1O
active: [2] 6.11%
inactive: [1] 107% | [3] 47.4% | [4] 46.2% | [5] 30.6% | [6] 59.6% | [7] 93.2% | [8] 36.9% | [9] 59.6% | [10] 103%

CCCCCCN(CCCCCC)CC(O)c1ccc2c3c(cccc13)CC2 (stereo not given)
inactive: [2] 120% | [3] 82.4% | [4] 49.5% | [5] 51.5% | [6] 59.7% | [7] 65.2% | [8] 21.4% | [9] 71.7% | [10] 55.8%
active: [1] -4.58%

CC/C(=N\N=C(/CC)c1ccc(Br)cc1)c1ccc(Br)cc1
inactive: [1] 74.1% | [2] 89.9% | [3] 108% | [4] 105% | [5] 94.2% | [6] 104% | [7] 87.9% | [8] 98.7% | [9] 104% | [10] 97.3%

COc1ccc(-c2cc(-c3cccc(NS(C)(=O)=O)c3)nc(N)c2C#N)cc1
active: [1] 8.45% | [2] -6.31% | [5] 9.4%
inactive: [3] 42.1% | [4] 28.5% | [6] 13.6% | [7] 39.9% | [8] 44.8% | [9] 66% | [10] 49.8%

Cc1ccc(Nc2nnc(-c3cc(-c4ccncc4)n(-c4ccccc4)n3)s2)cc1
inactive: [1] 36.9% | [2] 116% | [3] 89.7% | [4] 65.6% | [5] 56.1% | [6] 67.7% | [7] 83.9% | [8] 58.5% | [9] 106% | [10] 92.4%

CC1CC(=O)OC(C)C1 (stereo not given)
inactive: [1] 112% | [2] 78.9% | [3] 116% | [4] 101% | [5] 101% | [6] 100% | [7] 114% | [8] 102% | [9] 102% | [10] 90.1%

O=[N+]([O-])c1ccc(Oc2cc(Cl)c(Cl)cc2Cl)c(C(F)(F)F)c1
inactive: [1] 105% | [2] 89.4% | [3] 111% | [4] 97.9% | [5] 92.1% | [6] 96% | [7] 97% | [8] 99.2% | [9] 101% | [10] 94.3%

CCCCCCCCCCCCCCCCCC(=O)OCCCCCCC
inactive: [1] 102% | [2] 98.3% | [3] 116% | [4] 100% | [5] 92.9% | [6] 110% | [7] 110% | [8] 96.5% | [9] 122% | [10] 127%

Source: PubChem BioAssay (NCI)
